The text below walks through data of PubChem BioAssay (NCATS).

The target in experiment [1] is Rap guanine nucleotide exchange factor 3 (Homo sapiens) (UniProt O95398). As to the kind of experiment: Confirmatory qHTS for agonist of cAMP-regulated guanine nucleotide exchange factor 3 (EPAC1) (AID 1645881).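 Further: EPAC1 catalysed release of BODIPY-GDP from Rap1B seen as fluorescence loss; 100% = effect of cAMP agonist control; nearly all actives have a fitted effect of over 75% in size.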 A general note: In qHTS, concentration-response curves come from the screen itself.
Sequence of Rap guanine nucleotide exchange factor 3 (Homo sapiens) (O95398 whole entry, looked up): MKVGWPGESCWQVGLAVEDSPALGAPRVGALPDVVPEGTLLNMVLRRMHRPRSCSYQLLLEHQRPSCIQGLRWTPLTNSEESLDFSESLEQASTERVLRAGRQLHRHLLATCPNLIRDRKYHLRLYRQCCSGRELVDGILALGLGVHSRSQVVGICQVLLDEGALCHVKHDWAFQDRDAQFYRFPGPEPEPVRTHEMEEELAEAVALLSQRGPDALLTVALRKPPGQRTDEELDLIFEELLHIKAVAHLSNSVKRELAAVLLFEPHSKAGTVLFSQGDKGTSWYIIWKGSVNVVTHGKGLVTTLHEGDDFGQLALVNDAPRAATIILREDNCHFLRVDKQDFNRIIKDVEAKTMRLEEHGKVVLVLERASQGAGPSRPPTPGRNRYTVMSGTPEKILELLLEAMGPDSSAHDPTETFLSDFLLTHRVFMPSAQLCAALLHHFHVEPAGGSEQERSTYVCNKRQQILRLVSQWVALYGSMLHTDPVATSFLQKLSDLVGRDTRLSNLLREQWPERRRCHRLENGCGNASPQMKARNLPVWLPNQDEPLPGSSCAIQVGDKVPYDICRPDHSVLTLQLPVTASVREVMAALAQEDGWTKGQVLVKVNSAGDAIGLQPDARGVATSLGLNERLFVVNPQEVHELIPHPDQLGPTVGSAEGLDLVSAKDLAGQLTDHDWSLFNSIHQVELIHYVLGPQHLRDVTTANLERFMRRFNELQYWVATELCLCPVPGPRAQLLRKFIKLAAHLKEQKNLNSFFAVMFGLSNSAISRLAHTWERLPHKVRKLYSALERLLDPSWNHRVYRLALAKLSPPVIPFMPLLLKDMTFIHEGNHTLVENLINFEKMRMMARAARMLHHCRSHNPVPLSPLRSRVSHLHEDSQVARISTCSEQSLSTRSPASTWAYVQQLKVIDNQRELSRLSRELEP
For experiment [2], the target named is Rap guanine nucleotide exchange factor 4 (Homo sapiens) (UniProt Q8WZA2). As to the kind of experiment: Confirmatory qHTS for agonist of cAMP-regulated guanine nucleotide exchange factor 4 (EPAC2) (AID 1645884).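 Further: nucleotide exchange releases bodipy-GDP from Rap1 and this lowers its fluorescence; on the % scale 0 is the no-effect control and ±100 the full control effect; nearly all actives have a fitted effect of over 65% in size.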
Sequence of Rap guanine nucleotide exchange factor 4 (Homo sapiens) (Q8WZA2 whole entry, looked up): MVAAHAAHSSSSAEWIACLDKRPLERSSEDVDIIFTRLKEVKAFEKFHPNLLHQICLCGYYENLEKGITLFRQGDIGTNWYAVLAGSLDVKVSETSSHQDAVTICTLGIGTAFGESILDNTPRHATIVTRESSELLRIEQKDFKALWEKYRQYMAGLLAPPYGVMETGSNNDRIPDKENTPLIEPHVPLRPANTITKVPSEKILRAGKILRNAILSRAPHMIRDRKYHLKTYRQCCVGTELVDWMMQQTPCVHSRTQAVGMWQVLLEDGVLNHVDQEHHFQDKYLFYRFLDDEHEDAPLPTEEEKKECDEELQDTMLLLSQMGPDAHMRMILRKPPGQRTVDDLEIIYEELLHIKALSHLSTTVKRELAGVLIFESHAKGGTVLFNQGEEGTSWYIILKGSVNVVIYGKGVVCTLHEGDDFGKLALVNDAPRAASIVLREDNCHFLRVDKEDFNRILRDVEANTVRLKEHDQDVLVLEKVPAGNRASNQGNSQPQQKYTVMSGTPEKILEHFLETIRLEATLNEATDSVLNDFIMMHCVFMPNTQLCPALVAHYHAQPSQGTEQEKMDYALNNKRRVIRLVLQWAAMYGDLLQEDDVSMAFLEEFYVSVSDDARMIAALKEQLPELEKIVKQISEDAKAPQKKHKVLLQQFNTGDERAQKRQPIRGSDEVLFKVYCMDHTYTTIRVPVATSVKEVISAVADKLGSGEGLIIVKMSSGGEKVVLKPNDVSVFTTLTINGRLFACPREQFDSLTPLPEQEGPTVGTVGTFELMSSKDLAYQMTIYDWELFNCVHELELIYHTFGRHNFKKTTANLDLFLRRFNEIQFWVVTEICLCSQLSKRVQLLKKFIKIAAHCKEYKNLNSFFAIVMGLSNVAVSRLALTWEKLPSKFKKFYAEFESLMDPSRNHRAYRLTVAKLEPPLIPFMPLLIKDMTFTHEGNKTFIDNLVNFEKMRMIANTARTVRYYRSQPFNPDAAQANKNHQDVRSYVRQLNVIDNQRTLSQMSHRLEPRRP
Experiment [3] shares this target. As to the kind of experiment: Confirmatory qHTS for antagonist of cAMP-regulated guanine nucleotide exchange factor 4 (EPAC2) (AID 1645885). Further: nearly all actives have a fitted effect of over 25% in size. Further: potency means the concentration at half of the fitted maximal effect. On activity change, negative = inhibition: on the % scale 0 is the no-effect control and ±100 the full control effect.
Experiment [4] concerns the target Rap guanine nucleotide exchange factor 3 (Homo sapiens) (UniProt O95398). As to the kind of experiment: Counterscreen qHTS for antagonist of cAMP-regulated guanine nucleotide exchange factor 3 (EPAC1) (AID 1645888).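 Further: fluorescence loss as bound BODIPY-GDP is released from Rap1B; % of control where 0% means no effect.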 The method in brief:
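Measured: fluorescence of BODIPY-GDP bound to Rap1B, which falls as exchange proceeds. Conditions include 50 uM competing GDP, 5 and 30 min reads, and a later cAMP challenge for antagonist detection.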
Background: The purpose of a counterscreen is to sort out artefacts and off-target activity.

SMILES strings stand for the structures. Results filed as inconclusive are left out. Values without a mark were called inactive. The source made the active and inactive calls. The call rests on the fitted dose curve; in most records, active means well fitted curve in the direction sought with a large enough effect; inconclusive means small, poorly fitted or top-dose-only effect, or another doubt; inactive means no such curve, though single readings can be large; an effect the other way counts as inactive or inconclusive.

In the case of `Oc1ccccc1CNc1ccc(OC(F)(F)F)cc1`, the Potency result in experiment [1], in experiment [2], in experiment [3] and in experiment [4] was “inactive” each time.
`C[C@@]12C(=O)Nc3cc(F)ccc3C(=O)N1[C@H]1c3cc(Br)ccc3OC[C@@H]1[C@@H]2c1ccccc1`: the Potency entry in experiment [1], in experiment [2], in experiment [3] and in experiment [4] was “inactive” each time.
For the molecule `CC1=C(C(=O)Nc2ccccc2)C(c2ccc[nH]2)n2ncnc2N1` (stereo not given), the Potency entry in experiment [1], in experiment [2], in experiment [3] and in experiment [4] was “inactive” throughout.
`O=C(NNC(=O)c1ccccc1F)c1cccc(-n2cccc2)c1`: the Potency result in experiment [1], in experiment [2], in experiment [3] and in experiment [4] was “inactive” each time.
For `COc1cc(NC(=O)c2cccc([N+](=O)[O-])c2)ccc1NC(=O)c1ccco1`, the Potency entry in experiment [1], in experiment [2], in experiment [3] and in experiment [4] was “inactive” each time.
In the case of `O=C(CSc1nc2ccc(Cl)cc2[nH]1)N1CCN(C(=O)c2ccco2)CC1`, the Potency result in experiment [1], in experiment [2], in experiment [3] and in experiment [4] was “inactive” in each case.
Take `COc1cn(-c2ccccc2)nc1C(=O)Nc1ccc(C)cc1Cl`: the Potency entry in experiment [1], in experiment [2] and in experiment [4] was “inactive” throughout. In experiment [3], the Potency is 95.3 µM (active).
Turning to `C=CS(=O)(=O)N(Cc1ccccc1Br)[C@H](CO)CC(C)C`, the Potency entry in experiment [1] and in experiment [3] was “inactive” each time. For the same molecule, the activation in experiment [2] is 1.88% [at 17.1 µM, percent relative to cAMP agonist control]. In addition, the activity change, negative = inhibition in experiment [4] was -13.6% [at 30.8 µM].
For the molecule `Cc1cc(/C=C2\C(=N)N3N=C(c4ccco4)SC3=NC2=O)c(C)n1Cc1ccccc1`, the Potency entry in experiment [1], in experiment [2], in experiment [3] and in experiment [4] was “inactive” throughout.
With `C/C(=N\NC(=O)c1ccc(O)cc1)c1cccc(NC(=O)c2ccc(Cl)cc2)c1`, the Potency entry in experiment [1], in experiment [2], in experiment [3] and in experiment [4] was “inactive” in each case.
Regarding `CCOC(=O)C1CCN(c2c(C(=O)c3ccc(C)cc3)cnc3ccc(F)cc23)CC1`, the Potency result in experiment [1], in experiment [2], in experiment [3] and in experiment [4] was “inactive” in each case.
Regarding `O=C1c2cccc3cc([N+](=O)[O-])cc(c23)C(=O)N1/N=C/c1ccc(O)cc1O`, the Potency entry in experiment [1], in experiment [2], in experiment [3] and in experiment [4] was “inactive” throughout.
As to `CCOc1cc(/C=C2/NC(=O)NC2=O)cc(Br)c1OCc1ccc(C(=O)O)cc1`, the Potency entry in experiment [1] and in experiment [3] was “inactive” each time. Also, the activation in experiment [2] was 4.12% [at 17.1 µM, percent relative to cAMP agonist control]. For the same molecule, the activity change, negative = inhibition in experiment [4] was -1.26% [at 30.8 µM].
Take `Cc1c(C)c2ccc(OCC(=O)Nc3ccc(S(N)(=O)=O)cc3)c(C)c2oc1=O`: the Potency result in experiment [1], in experiment [2], in experiment [3] and in experiment [4] was “inactive” throughout.
`CCOC(=O)c1ccc(-n2c(N)c(C(=O)OC)c3nc4ccccc4nc32)cc1`: the Potency entry in experiment [1], in experiment [2] and in experiment [4] was “inactive” throughout. In addition, the outcome in experiment [3] is “inactive [at 12.7 µM]”.
